Data as given in PubChem BioAssay AID504466 (National Center for Advancing Translational Sciences (NCATS), 2011).
Among all 330,000 compounds or so, about 4,200 (1.3%) were called active. Entries that show only a call come without a potency. Not shown: some 6% with an inconclusive outcome. This is one part of a sample in which actives are shown more often than they occur. Calls follow the shape of the dose curve; as a rule, active = well fitted activation curve with a large enough effect; inconclusive = small, poorly fitted or top-dose-only effect; inactive = no such curve, though single readings can be large or run the other way.

Test: qHTS screen for small molecules that induce genotoxicity in human embryonic kidney (HEK293T) cells expressing luciferase-tagged ELG1; also: nearly all actives have a fitted effect of over 60% in size
Conditions: HEK293T ELG1-luciferase reporter, luminescence, 16 h; series mostly up to 46 µM
How it was run: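 Genotoxicity was scored as increased ELG1-luciferase reporter signal, measured by ONE-Glo luminescence (30 min, room temperature). Compound or vehicle exposure of the HEK293T reporter cells lasted 16 hr at 37°C.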
Potency is read from the fitted curve at half-maximal effect.

Row | SMILES | Potency | activity change, positive = activation
1 | O=C(OCC(=O)N1CCCCC1)c1ccc(OC(F)(F)F)cc1 | inactive | 
2 | Cc1ccc2c(c1)C1C[N+](C)(CC(=O)c3ccccc3)CCC1N2C(=O)c1ccccc1Cl (configuration not stated) | inactive | 
3 | Cc1onc(-c2c(F)cccc2Cl)c1C(=O)OCC(=O)N1C(C)CCCC1C (configuration not stated) | inactive | 
4 | O=C1c2ccccc2C(=O)N1CCOc1ccc(F)cc1 | 20.6 µM (active) | 
5 | O=C(CNC(=O)c1ccco1)NNC(=O)c1ccc(Br)cc1 | inactive | 
6 | O=C(O)c1ccccc1-c1ccccc1C(=O)Nc1cccc2ccccc12 | inactive | 
7 | O=C(Nc1ccc2c(c1)OCCO2)c1cnccn1 | 5.8 µM (active) | 
8 | Cc1ccccc1NC(=O)NNC(=O)OC(C)(C)C | inactive | 
9 | Cc1ccc(Nc2nc(N3CCOCC3)nc(N3CCOCC3)n2)cc1Cl |  | 0.349% [at 9.26 µM] (inactive)
10 | CC(C)CC1(C)NC(=O)N(CC(=O)Nc2ccc3c(c2)OCCO3)C1=O (configuration not stated) | inactive | 
11 | CC(=O)Nc1ccc(Nc2c3ccccc3nc3ccccc23)cc1 | 13 µM (active) | 
12 | O=C(CCNC(=O)c1ccccc1Cl)NCc1ccco1 | inactive | 
13 | COc1cc(OC)cc(C(=O)NCC(=O)OCC(=O)NC(C)CCc2ccccc2)c1 (configuration not stated) | inactive | 
14 | CS(=O)(=O)N1CCC(C(=O)N2CCN(c3ccccc3)CC2)CC1 | inactive | 
15 | Cc1nc2ccc(S(=O)(=O)N(C)CC(=O)NC(C)c3ccccc3)cc2s1 (configuration not stated) | inactive | 
16 | O=C(CSCc1ccccc1)N1CCc2ccccc21 | 2.59 µM (active) | 
17 | Cc1ccc(-c2noc(CC(c3ccccc3)c3ccccc3)n2)cc1 | inactive | 
18 | O=C(Nc1cc(S(=O)(=O)Nc2ccc(Cl)cc2)ccc1O)c1ccc(F)cc1F | inactive | 
19 | CCn1c2ccc(F)cc2c2nnc(SCCN3CCOCC3)nc21 | inactive | 
20 | CCn1nnc2cc(C(=O)Nc3ccc(C(=O)OC(C)C)cc3)ccc21 | inactive | 
21 | CSc1ccc(C#N)cc1NC(=O)c1cccc(Cl)c1 | inactive | 
22 | O=C(NCc1ccccn1)c1cc2ccccc2oc1=O | 14.6 µM (active) | 
23 | COc1ccc2oc(=O)c(C(=O)N3CCCC3)cc2c1 | inactive | 
24 | Cc1cc(C(=O)COC(=O)C2CC2)c(C)n1-c1ccc(F)cc1 | 2.59 µM (active) | 
25 | O=C(Nc1cccc(NC(=O)c2cccc(F)c2)c1)c1ccccc1 | inactive | 

Row | SMILES | Potency | activity change, positive = activation
26 | O=C(Nc1cccnc1Cl)c1cc(-c2cccc(Cl)c2)on1 | inactive | 
27 | CC1CN/C(=C\C(=O)c2ccc(Br)cc2)C(=O)N1 (configuration not stated) | 1.3 µM (active) | 
28 | COc1ccc(-c2noc(-c3cccc(OC)c3OC)n2)cc1OC | 3.26 µM (active) | 
29 | Cc1ccc(O)c(NC(=O)c2cc(-c3ccco3)on2)c1 | 20.6 µM (active) | 
30 | Cc1cc(C(=O)OCC(=O)N2C(C)CCCC2C)c2ccccc2n1 (configuration not stated) | inactive | 
31 | C1=C(CCNc2ncnc3c2cnn3-c2ccccc2)CCCC1 | 2.31 µM (active) | 
32 | CCOC(=O)C1=C(C)N(C[C@@H]2CC[C@@H](Cc3ccc(-c4ccccc4)cc3)O2)C(=O)NC1c1ccc([N+](=O)[O-])cc1 (some centres not stated) | inactive | 
33 | O=C(CNC(=O)c1ccc2ccccc2c1)Nc1ncccc1O | inactive | 
34 | O=c1c2c(nc3nc[nH]n13)CCC2 | inactive | 
35 | CC(=O)Nc1ccc(NC(=S)NC(=O)/C=C/c2ccccc2)cc1 | inactive | 
36 | O=C(Nc1cc(S(=O)(=O)N2CCCCC2)ccc1Cl)C1COc2ccccc2O1 (configuration not stated) | inactive | 
37 | O=C(COc1ccc([N+](=O)[O-])cc1Cl)Nc1ccc2[nH]c(=O)[nH]c2c1 | inactive | 
38 | COc1ccccc1-c1nnc(NC(=O)c2ccc3ncsc3c2)o1 | inactive | 
39 | CCC(CO)Oc1cc(NC(=O)c2cccc3ccccc23)c2ncn(C(C)C)c2c1 (configuration not stated) | inactive | 
40 | Cc1ccc(N2C(=O)N3[C@@H]4c5ccccc5OC[C@@H]4[C@@H](c4ccccc4)[C@@]3(C)C2=O)cc1 | inactive | 
41 | O=C(CN1C(=O)NC(Cc2c[nH]c3ccccc23)C1=O)Nc1ccccc1C(F)(F)F (configuration not stated) | inactive | 
42 | Cc1cc(NC(=O)CN2C(=O)NC(CC(C)C)C2=O)no1 (configuration not stated) | inactive | 
43 | CC1(C)C(c2cccs2)=[N+]([O-])C2(CCCCC2=O)N1O (configuration not stated) | inactive | 
44 | COc1ccc(NC(=O)CCN2CCCC2)c(OC)c1 | inactive | 
45 | Cc1csc(=O)n1CC(=O)Nc1ccc(S(C)(=O)=O)cc1 | inactive | 
46 | C(=N/N1CCN(c2ccccc2)CC1)/c1cccs1 | 14.6 µM (active) | 
47 | CN(C)S(=O)(=O)c1ccc2oc(SCC(=O)Nc3ccccc3F)nc2c1 | 10.3 µM (active) | 
48 | Cc1noc(NS(=O)(=O)c2ccc(N/C=C/C(=O)c3ccccc3)cc2)c1C | inactive | 
49 | CCOc1cccc(=O)c2c(C)n(CC3CCCO3)c(C)c12 (configuration not stated) | inactive | 
50 | O=C(/C=C/NCc1ccc(F)cc1)c1ccccc1 | inactive | 

Row | SMILES | Potency | activity change, positive = activation
51 | CN(C(=O)c1cccc(NC(=O)Cc2cccc([N+](=O)[O-])c2)c1)C1CCCCC1 | inactive | 
52 | O=C(COC(=O)c1ccccn1)NNC(=O)c1ccc(Br)cc1 | inactive | 
53 | CCCCNc1c(-c2ccc(OC)c(Sc3ccc(OC)cc3)c2)nc2ccc(Cl)cn12 | inactive | 
54 | O=C(COC(=O)c1ccc(F)c(S(=O)(=O)N2CCOCC2)c1)NCc1ccc2c(c1)OCO2 | inactive | 
55 | O=C(Nc1nc(-c2ccc(-c3ccccc3)cc2)cs1)c1cnccn1 | inactive | 
56 | O=C(COC(=O)c1cc[n+]([O-])cc1)Nc1ccc(Cl)c(C(F)(F)F)c1 | inactive | 
57 | COc1ccc(-c2noc(CSc3ccc(C)cc3)n2)cc1 | inactive | 
58 | CC1(C)C[C@H]2C3=CCC4[C@@]5(C)CC[C@H](O)[C@](C)(CO)C5CC[C@@]4(C)[C@]3(C)C[C@@H](O)[C@@]2(CO)[C@@H](O)[C@@H]1O (some centres not stated) | inactive | 
59 | COC(=O)C1C(=O)c2c([nH]c(C(=O)OCCSC)c2C)CC1C (configuration not stated) | 16.4 µM (active) | 
60 | O=C(OCC(=O)N1CCN(C(=O)c2ccco2)CC1)c1c(Cl)cccc1Cl | inactive | 
61 | COc1cccc(-c2sc3ccc(OC)cc3c2-c2ccc(OCCN3CCCCC3)cc2)c1 | inactive | 
62 | CCn1nc(C(=O)NNS(=O)(=O)c2cc(/C=C/C(=O)O)cc(OC)c2OC)c2ccccc2c1=O | inactive | 
63 | CCCOc1ccccc1-c1nc(SCCC(=O)O)n[nH]1 | inactive | 
64 | OC(c1nnc(-c2ccccc2)o1)c1cccs1 (configuration not stated) | inactive | 
65 | Cc1ccc(Br)c(NS(=O)(=O)c2cccc(C(=O)N3CCNC(=O)C3)c2)c1 | inactive | 
66 | COc1ccc(-c2noc(CCCC(=O)NC3CCCC3)n2)cc1OC | inactive | 
67 | C[C@H]1CN([C@@H](C)CO)C(=O)Cc2cc(NC(=O)Cc3ccccc3)ccc2O[C@H]1CN(C)S(=O)(=O)c1cccs1 | inactive | 
68 | Nc1ccc(-c2sc(N)nc2-c2ccccc2)cc1 | inactive | 
69 | COc1ccc(C(=O)NC(=S)Nc2ccc(Cl)cn2)cc1OC | inactive | 
70 | Cn1c(N)c(C(=O)COC(=O)c2ccc3ccccc3c2)c(=O)n(C)c1=O | inactive | 
71 | Nn1c(SCC(=O)Nc2ccc3c(c2)CCC3)nnc1C1CC1 | inactive | 
72 | COc1cc(/C=N/N2CCN(c3ccccc3)CC2)ccc1OC(C)=O | inactive | 
73 | O=C(COC(=O)COc1cc(Cl)c(Cl)cc1Cl)NC1CC1 | inactive | 
74 | CCCCCCOC(=O)NCC(O)c1ccccc1 (configuration not stated) | 18.4 µM (active) | 
75 | Cc1c(C(=O)Nc2ccccn2)oc2ccc(Br)cc12 | 9.2 µM (active) | 

Row | SMILES | Potency | activity change, positive = activation
76 | Cc1noc(C)c1C(=O)OC(C)C(=O)Nc1ccc2c(c1)OCO2 (configuration not stated) | inactive | 
77 | C[C@]12c3[nH]c4ccc(Cl)cc4c3CCN1C(=O)[C@@H](CC(=O)NCCCn1ccnc1)C[C@@H]2C(=O)N1CCOCC1 | inactive | 
78 | CCN1C(=O)c2cccc3c(N)ccc1c23 | 20.6 µM (active) | 
79 | Cc1cccc(C(=O)OCC(=O)NC(C)C2CC3CCC2C3)c1O (configuration not stated) | inactive | 
80 | CCOc1ccccc1/C=N/Nc1nc2ccccc2o1 | inactive | 
81 | CCOc1ccc2nc(N(CCN(C)C)C(=O)c3ccc4ccccc4c3)sc2c1 | inactive | 
82 | CC(C)=C(NC(=O)c1ccccc1)C(=O)N/N=C(\C)c1ccccc1O | inactive | 
83 | CCC(=O)Nc1ccc2nn(-c3ccc(F)cc3)nc2c1 | 1.46 µM (active) | 
84 | Cc1ccc2[nH]c(=O)c(COC(=O)c3ccccn3)cc2c1 | inactive | 
85 | COc1cc(OC)cc(-c2c(C#Cc3ccsc3)c3cc(-c4ccc(OC)cc4F)ccc3n2C)c1 | inactive | 
86 | O=C(C[n+]1cc(Br)cc2ccccc21)c1ccc(F)cc1 | inactive | 
87 | CCN(CC)CCCNC(=O)COc1ccc2oc3c(c2c1)CCCC3 | inactive | 
88 | Nc1ncc(-c2cc3ccccc3oc2=O)s1 | 2.59 µM (active) | 
89 | O=C1NC[C@@H](c2ccccc2)OC(=O)[C@H](Cc2ccc(F)cc2)CC/C=C/C[C@H]1CC(=O)N(CCO)Cc1ccccc1 | inactive | 
90 | CCN(C[C@H]1N[C@@](CC)(C(=O)OC)[C@H]2C(=O)N(Cc3ccccc3)C(=O)[C@@H]12)S(=O)(=O)c1ccccc1 | inactive | 
91 | Cc1c(NC(=O)C(C)OC(=O)c2ccccc2O)c(=O)n(-c2ccccc2)n1C (configuration not stated) | inactive | 
92 | CCCCOc1ccc(-c2nnc(-c3ccco3)o2)cc1 | 3.66 µM (active) | 
93 | Cc1ccc(S(=O)(=O)Cc2cc(-c3ccc(Cl)cc3)no2)cc1 | inactive | 
94 | O=C(c1ccc(N2CCOCC2)c([N+](=O)[O-])c1)N1CCN(c2ccccc2F)CC1 | inactive | 
95 | Cc1noc(C)c1S(=O)(=O)N(C)C[C@H]1Oc2ccc(NC(=O)C3CCCCC3)cc2C(=O)N([C@H](C)CO)C[C@@H]1C | inactive | 
96 | O=C(NC(=O)c1ccccc1)Nc1ccccc1O | 1.83 µM (active) | 
97 | O=C(Nc1ccc(N2CCOCC2)cc1)c1cccc(S(=O)(=O)N2CCOCC2)c1 | inactive | 
